Values joined by “and” are separate entries in the source; they are usually repeats but may differ in a detail not shown here. Identical values can stand only once. Counter-ions that a name gives are not always drawn. ± gives the standard deviation of the averaged measurements.

The subject of one experiment is ES2. Briefly: cell viability relative to DMSO control (MTS) (fraction of DMSO control); higher = more viable cells / less growth inhibition. Conditions: 10 µM; 48 h. The gist of the method:
(§1)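 Viability values are fractions of the vehicle-treated control. They come from an MTS assay run per the manufacturer's instructions on TOV-21G and ES2 clear cell carcinoma cells, seeded at 5000 cells per well in 96-well plates. Each compound of a 367-member […] library was added at 10 µM final after 24 h of growth, and the readout was taken after a further 48 h.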

Another experiment relates to TOV-21G. The description is as above. The conditions noted are these: 10 µM; 48 h. Summed up:
as §1

Regarding `C/C=C(/C)C(=O)O[C@H]1C(C)=C2[C@H]([C@@H]1OC(=O)CCCCCCC)[C@@](C)(OC(C)=O)C[C@H](OC(=O)CCC)[C@@]1(O)[C@H]2OC(=O)[C@@]1(C)O` [Thapsigargin], the cell viability in the experiment on ES2 turned out to be 0.505; in the experiment on TOV-21G, 0.348.

For `CC(C)(O)/C=C/C(=O)[C@](C)(O)[C@H]1[C@H](O)C[C@@]2(C)[C@@H]3CC=C4[C@@H](C=C(O)C(=O)C4(C)C)[C@]3(C)C(=O)C[C@]12C` [Cucurbitacin I], the results for the cell viability in the experiment with ES2 and in the experiment with TOV-21G were 0.393 and 0.328, respectively.

In the case of `CC(C)(C)c1cc(C=C(C#N)C#N)cc(Br)c1O`, the cell viability in the experiment with ES2 worked out at 0.94 ± 0.18; in the experiment on TOV-21G, 1.09 ± 0.034.

In the case of `CC[C@H]1/C=C/C=C/C[C@@H](C)[C@H](O)[C@@](C)(O)C(=O)[C@@H](C)[C@H](O)[C@@H](C)C(=O)[C@@H](C)[C@H](O)[C@@H](C)/C=C/C(=O)O[C@@H]2[C@H](C)[C@H](CC1)O[C@]1(CC[C@H](C)[C@H](C[C@@H](C)O)O1)[C@H]2C` [Oligomycin], the cell viability turned out to be 0.67 in the experiment on ES2 and 0.535 in the experiment with TOV-21G.

Consider `C[C@@H]1C[C@@H]([C@H](O)CC2CC(=O)NC(=O)C2)C(=O)[C@@H](C)C1` [Cycloheximide], for which the values for the cell viability with ES2 and in the experiment on TOV-21G were 0.547 and 0.373, respectively.

For `O=C1Nc2ccccc2C2(CCN(CCc3ccc(C(F)(F)F)cc3)CC2)O1`, the cell viability in the experiment with ES2 is 0.915; in the experiment with TOV-21G it was 1.12.

With `N=C(N)NN` [Aminoguanidine, HCl], the cell viability in the experiment on ES2 turned out to be 0.55; in the experiment on TOV-21G, 0.337.

Take `C[C@H]1CCC/C=C/[C@@H]2C[C@H](O)C[C@H]2[C@H](O)/C=C/C(=O)O1` [brefeldin A]: the results for the cell viability in the experiment on ES2 and in the experiment with TOV-21G were 0.355 and 0.407, respectively.

Regarding `CNc1ccc2oc(C[C@H]3O[C@@]4(CC[C@H]3C)O[C@H]([C@H](C)C(=O)c3ccc[nH]3)[C@H](C)C[C@H]4C)nc2c1C(=O)O`, the cell viability in the experiment with ES2 came to 0.425; in the experiment with TOV-21G it was 0.284.

Consider `C/C(O)=C(\C#N)C(=O)Nc1cc(Br)ccc1Br`, for which the cell viability is 1.06 ± 0.013 in the experiment with ES2 and 1.34 ± 0.19 in the experiment on TOV-21G.

Take `CCC1(c2ccc(N)cc2)CCC(=O)NC1=O` (stereo not given) [Aminoglutethimide]: the cell viability with ES2 was 1.08; in the experiment on TOV-21G it was 0.918.

As for `COc1ccc2c3c([nH]c2c1)[C@H](C=C(C)C)N1C(=O)[C@@H]2CCCN2C(=O)[C@@H]1C3` [Fumitremorgin C], the cell viability was 0.945 with ES2 and 0.838 in the experiment with TOV-21G.

Turning to `C=C(C)[C@H]1Cc2c(ccc3c2O[C@@H]2COc4cc(OC)c(OC)cc4[C@@H]2C3=O)O1` [Rotenone], the cell viability in the experiment with ES2 came out at 0.491; with TOV-21G, 0.666.

Regarding `O=C1C2CCN(CC2)C1(CO)CO`, the cell viability is 1.01 in the experiment on ES2 and 1.1 with TOV-21G.

As to `CC1=C2C[C@H]3[C@@H](CC=C4C[C@@H](O)CC[C@@]43C)[C@@H]2CC[C@]12O[C@@H]1C[C@H](C)CN[C@H]1[C@H]2C` [cyclopamine], the figures for the cell viability in the experiment on ES2 and with TOV-21G were 0.92 and 0.927, respectively.

For the compound `N.N.[Cl][Pt][Cl]` [Cisplatin], the cell viability is 0.794 in the experiment with ES2 and 1.09 in the experiment on TOV-21G.

Turning to `C[C@H](CCC(=O)O)C[C@H](C)C[C@H](C)C(=O)/C=C(\O)[C@H](C)C[C@H](C)C/C=C/[C@@H](C)[C@@H](O)[C@@H](C)[C@@H](O)C[C@@H]1CC[C@@](C)([C@H]2CC[C@@](C)([C@@H](C)O)O2)O1` [Ionomycin], the figures for the cell viability with ES2 and with TOV-21G were 0.54 and 0.501, respectively.

Regarding `C[C@]12CCC(=O)C(O)=C1CC[C@@H]1[C@@H]2CC[C@]2(C)C(=O)CC[C@@H]12` [Formestane], the cell viability in the experiment with ES2 came to 1.11; in the experiment with TOV-21G, 1.32.

Take `N[C@@H]1C[C@H]1c1cc(F)cc(F)c1OCc1ccccc1` [S2101 (LSD1 inhibitor II)]: the cell viability came out at 0.792 in the experiment on ES2 and 1.04 with TOV-21G.

On to `CC1=C2C(=O)[C@H]3[C@@H](CC=C4C[C@@H](O)CC[C@@]43C)[C@@H]2CC[C@]12O[C@@H]1C[C@H](C)CN[C@H]1[C@H]2C` [Jervine], for which the cell viability with ES2 came out at 1.04; with TOV-21G, 1.64.

In the case of `C=C1[C@@H](C)[C@H]2[C@H](Cc3ccccc3)NC(=O)[C@]23[C@H](OC(C)=O)/C=C/[C@@](C)(O)C(=O)[C@@H](C)C/C=C/[C@H]3[C@@H]1O` [Cytochalasin D], the cell viability in the experiment on ES2 came to 0.498; in the experiment on TOV-21G, 0.472.

In the case of `C#CCN(C)C(C)Cc1ccccc1` (stereo not given) [Deprenyl], the cell viability in the experiment with ES2 was found to be 1.12; in the experiment on TOV-21G, 1.01.

On to `CN[C@@H]1C[C@H]2O[C@@](C)([C@@H]1OC)n1c3ccccc3c3c4c(c5c6ccccc6n2c5c31)C(=O)NC4` [Staurosporine], for which the cell viability is 0.301 in the experiment on ES2 and 0.239 in the experiment on TOV-21G.

`COC[C@H]1OC(=O)c2coc3c2[C@@]1(C)C1=C(C3=O)[C@@H]2CCC(=O)[C@@]2(C)C[C@H]1OC(C)=O` [Wortmannin]: the cell viability is 0.956 ± 0.059 in the experiment on ES2 and 0.6 ± 0.027 in the experiment on TOV-21G.

Regarding `O[C@H]1[C@H]2[C@H](O)CCCN2C[C@H]1O` [Swainsonine], the cell viability is 0.98 with ES2 and 0.689 with TOV-21G.

`O=C(O)c1nn(Cc2ccc(Cl)cc2Cl)c2ccccc12` [Lonidamine]: the cell viability in the experiment with ES2 was 0.925; with TOV-21G it was 1.09.

Consider `CC(=O)N[C@H]1[C@@H](O[C@@H]2O[C@H](CC(O)[C@H]3O[C@@H](n4ccc(=O)[nH]c4=O)[C@H](O)[C@@H]3O)[C@H](O)[C@H](O)[C@H]2NC(=O)/C=C/CC(C)C)O[C@H](CO)[C@@H](N)[C@@H]1O` (stereo not given in full) [Tunicamycin], for which the cell viability in the experiment on ES2 amounted to 1.19; in the experiment with TOV-21G, 1.03.

For the compound `CC[C@@]1(O)C(=O)OCc2c1cc1n(c2=O)Cc2cc3ccccc3nc2-1` [Camptothecin], the cell viability came to 0.527 in the experiment on ES2 and 0.267 in the experiment on TOV-21G.

As for `CC(C)[C@@H]1NC(=O)[C@H](C)OC(=O)[C@@H](C(C)C)NC(=O)[C@@H](C(C)C)OC(=O)[C@H](C(C)C)NC(=O)[C@H](C)OC(=O)[C@@H](C(C)C)NC(=O)[C@@H](C(C)C)OC(=O)[C@H](C(C)C)NC(=O)[C@H](C)OC(=O)[C@@H](C(C)C)NC(=O)[C@@H](C(C)C)OC1=O` [Valinomycin], the cell viability in the experiment on ES2 was 0.482; with TOV-21G, 0.355.

As to `Cc1sc2c(c1C)C(c1ccc(Cl)cc1)=N[C@@H](CC(=O)OC(C)(C)C)c1nnc(C)n1-2`, the cell viability came out at 0.502 in the experiment on ES2 and 0.305 in the experiment on TOV-21G.

For the compound `C[C@@H]1O[C@@H](O[C@H]2C[C@@H](O)[C@]3(CO)[C@H]4[C@H](O)C[C@]5(C)[C@@H](C6=CC(=O)OC6)CC[C@]5(O)[C@@H]4CC[C@]3(O)C2)[C@H](O)[C@H](O)[C@H]1O` [Ouabain], the cell viability was 0.439 in the experiment with ES2 and 0.279 in the experiment on TOV-21G.

Take `CN1C(=O)[C@]2(Cc3cn([C@]45C[C@@]67SS[C@@](CO)(C(=O)N6[C@H]4Nc4ccccc45)N(C)C7=O)c4ccccc34)SS[C@@]1(CO)C(=O)N2C` [Chetomin]: the cell viability in the experiment on ES2 came out at 0.32; with TOV-21G it was 0.254.

With `CN1C(=O)CN=C(c2ccc(Cl)cc2)c2cc(Cl)ccc21`, the results for the cell viability in the experiment on ES2 and in the experiment with TOV-21G were 1.1 and 0.825, respectively.

Regarding `C[C@H]1O[C@@H](n2cnc3c(N)ncnc32)C[C@@H]1O` [2',5'-dideoxyadenosine], the results for the cell viability in the experiment with ES2 and in the experiment on TOV-21G were 0.972 and 1.05, respectively.

Turning to `C[C@@]12C(=O)OC(=O)[C@]1(C)[C@H]1CC[C@@H]2O1` [Cantharidin], the values for the cell viability with ES2 and in the experiment with TOV-21G were 0.495 and 0.403, respectively.

As for `C[C@@]1(CO)[C@H](O)CC[C@@]2(C)[C@H]1CC[C@H]1C[C@@H]3C[C@@]12CC[C@]3(O)CO` [Aphidicolin], the values for the cell viability in the experiment with ES2 and in the experiment on TOV-21G were 0.419 and 0.869, respectively.

For the compound `CO/C1=C\C(C)=C\[C@@H](C)[C@@H](O)[C@@H](C)C/C(C)=C/C=C/[C@H](OC)[C@@H]([C@@H](C)[C@@H](O)[C@H](C)[C@@]2(O)C[C@@H](O)[C@H](C)[C@@H](C(C)C)O2)OC1=O` [Bafilomycin A1], the figures for the cell viability in the experiment on ES2 and in the experiment on TOV-21G were 0.467 and 0.395, respectively.

Consider `CC[C@@]1([C@@H]2O[C@@H]([C@H]3O[C@@](O)(CO)[C@H](C)C[C@@H]3C)C[C@@H]2C)CC[C@H]([C@]2(C)CC[C@]3(C[C@H](O)[C@@H](C)[C@@H]([C@@H](C)[C@@H](OC)[C@H](C)C(=O)O)O3)O2)O1` [Monensin], for which the figures for the cell viability in the experiment on ES2 and with TOV-21G were 0.419 and 0.368, respectively.

With `O=C1NC(=O)c2c1c1c3ccccc3n3c1c1c2c2ccccc2n1[C@H]1CC[C@@H]3O1`, the cell viability with ES2 was 0.973 and 1.25; with TOV-21G, 1.01 and 1.24.

Turning to `COc1ccc(C[C@H]2NC[C@H](O)[C@H]2OC(C)=O)cc1` [anisomycin], the cell viability in the experiment with ES2 was 0.394; in the experiment with TOV-21G, 0.372.

As to `CN(N=O)c1cc(O)ccc1O` [Dephostatin], the cell viability was 1.14 in the experiment with ES2 and 1.02 in the experiment with TOV-21G.

Regarding `NC(=S)N/N=C\c1coc2ccccc2c1=O.[Cl][Cu][Cl]` [Akt Inhibitor XI], the cell viability in the experiment on ES2 was 1.23; in the experiment with TOV-21G, 0.935.

Take `COC(=O)C1(OC)CC2OC1(C)n1c3ccccc3c3c4c(c5c6ccccc6n2c5c31)C(=O)N(C)C4` (stereo not given): the cell viability is 1 and 1.11 in the experiment on ES2; 0.914 and 1.01 in the experiment with TOV-21G.

As to `CO[C@@H]1C[C@@H](C[C@H]2CC[C@H](C)[C@H]([C@@H](C)C(=O)O)O2)O[C@]2(O[C@](C)([C@H]3CC[C@@](C)([C@@H]4O[C@@H]([C@H]5O[C@@](O)(CO)[C@H](C)C[C@@H]5C)C[C@@H]4C)O3)C[C@H]2C)[C@@H]1C` [Nigericin], the cell viability in the experiment on ES2 is 0.437; with TOV-21G, 0.344.

Regarding `CC(C)(c1ccc(OCC2CO2)cc1)c1ccc(OCC2CO2)cc1` (stereo not given), the cell viability with ES2 is 0.975; in the experiment on TOV-21G, 1.27.

The record behind these values is the supplement of paper PMC12669797.
